Source: PubChem BioAssay (NCATS)
Records with an inconclusive call do not appear. Where a call stands in place of a potency, no number is given. Unmarked numbers belong to inactive results. Activity calls are given as the source filed them. Unless noted, the call rests on the fitted dose curve; in most records, active means well fitted curve in the direction sought with a large enough effect; inconclusive means small, poorly fitted or top-dose-only effect, or another doubt; inactive means no such curve, though single readings can be large; an effect the other way counts as inactive or inconclusive.

What was measured:
[1] = biological target: Voltage-gated inwardly rectifying potassium channel KCNH2 (Homo sapiens) (UniProt Q12809); assay: qHTS Assay for Small Molecule Inhibitors of the Human hERG Channel Activity (AID 588834);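 further: lower thallium flux fluorescence means stronger hERG block; nearly all actives have a fitted effect of over 50% in size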
Outline: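 U2OS cells BacMam-transduced with hERG, 2000 cells/well, compound ~10 min at 37 °C before stimulation buffer. FluxOR thallium flux fluorescence read kinetically on FDSS; decrease indicates block; AC50 from Hill fits.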

[2] = biological target: Luciferin 4-monooxygenase (Photinus pyralis) (UniProt P08659); assay: Biochemical firefly luciferase enzyme assay for NPC (AID 624030); further: nearly all actives have a fitted effect of over 70% in size
Outline: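 Counter-screen for direct inhibition of the luciferase enzyme by approved-drug library compounds, run at 10 nM enzyme in 50 mM Tris acetate (final). Luminescence was read within 5 min of enzyme-buffer addition and normalized to PTC124 versus DMSO (0%).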

[3] = S16 Schwann cell viability assay (CellTiter-Glo assay) (AID 624031); further: nearly all actives have a fitted effect of over 70% in size
Outline: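 Counter-screen for cytotoxicity: parental S16 rat Schwann cells lacking the PMP22 reporters, treated 24 h with compound, viability from cellular ATP by CellTiter-Glo luminescence, normalized to DMSO (0%) and no-cell wells.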

[4] = S16 Schwann cell PMP22 intronic element firefly luciferase assay (AID 624032); further: nearly all actives have a fitted effect of over 30% in size
Outline: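 Rat S16 Schwann cells stably carrying a PMP22 intronic element-driven Fluc reporter were seeded overnight, then exposed to compounds for 24 h at 37 °C. Luminescence was normalized to PTC124 (positive control) and DMSO (0% activity).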

[5] = S16 Schwann cell PMP22 intronic element beta-lactamase assay (AID 624044; calls by dose curve; further: nearly all actives have a fitted effect of over 15% in size); conditions: S16 rat Schwann cells, PMP22 element beta-lactamase FRET, 24 h; ratio activity, negative = inhibition: at 38.3 µM (top of the series) unless noted
Outline: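 Rat S16 Schwann cells with beta-Lac driven by a PMP22 intronic element, compound-treated 24 h at 37 °C. LiveBLAzer FRET B/G read: 460 nm normalized to potassium clavulanate vs DMSO; 535 nm FRET as viability; concentration-effect curves classified.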
Potency means the concentration at half of the fitted maximal effect.

Voltage-gated inwardly rectifying potassium channel KCNH2 (Homo sapiens), sequence (Q12809 whole entry, looked up): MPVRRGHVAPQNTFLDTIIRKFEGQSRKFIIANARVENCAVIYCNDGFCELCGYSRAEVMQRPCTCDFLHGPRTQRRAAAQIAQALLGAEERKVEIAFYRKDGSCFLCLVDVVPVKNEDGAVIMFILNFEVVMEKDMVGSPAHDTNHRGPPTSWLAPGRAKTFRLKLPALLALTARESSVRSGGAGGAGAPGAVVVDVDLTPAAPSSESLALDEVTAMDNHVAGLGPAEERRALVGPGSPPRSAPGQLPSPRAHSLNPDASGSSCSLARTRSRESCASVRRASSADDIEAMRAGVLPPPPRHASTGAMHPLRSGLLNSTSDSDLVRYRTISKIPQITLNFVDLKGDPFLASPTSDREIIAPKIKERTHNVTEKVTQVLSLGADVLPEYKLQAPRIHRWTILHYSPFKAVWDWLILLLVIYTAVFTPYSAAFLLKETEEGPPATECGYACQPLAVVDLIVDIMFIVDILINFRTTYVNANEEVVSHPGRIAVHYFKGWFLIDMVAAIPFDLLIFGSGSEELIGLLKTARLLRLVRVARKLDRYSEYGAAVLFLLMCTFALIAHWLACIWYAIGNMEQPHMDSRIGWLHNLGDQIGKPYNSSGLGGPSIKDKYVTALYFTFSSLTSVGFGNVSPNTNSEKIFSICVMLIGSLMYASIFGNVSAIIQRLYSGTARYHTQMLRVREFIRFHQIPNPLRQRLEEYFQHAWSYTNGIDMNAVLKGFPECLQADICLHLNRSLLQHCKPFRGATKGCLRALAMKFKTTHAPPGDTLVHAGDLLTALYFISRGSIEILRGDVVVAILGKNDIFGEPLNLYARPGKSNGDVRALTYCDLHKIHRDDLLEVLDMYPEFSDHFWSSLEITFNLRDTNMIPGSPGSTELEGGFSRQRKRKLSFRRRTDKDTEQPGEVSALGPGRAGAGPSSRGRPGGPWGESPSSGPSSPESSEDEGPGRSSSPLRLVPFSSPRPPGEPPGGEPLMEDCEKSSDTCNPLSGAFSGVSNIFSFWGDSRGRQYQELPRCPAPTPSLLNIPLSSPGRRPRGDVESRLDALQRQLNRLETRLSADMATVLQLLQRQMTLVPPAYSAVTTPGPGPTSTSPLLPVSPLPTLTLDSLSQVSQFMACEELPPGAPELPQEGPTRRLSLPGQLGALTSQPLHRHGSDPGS
Luciferin 4-monooxygenase (Photinus pyralis), sequence (P08659 whole entry, looked up): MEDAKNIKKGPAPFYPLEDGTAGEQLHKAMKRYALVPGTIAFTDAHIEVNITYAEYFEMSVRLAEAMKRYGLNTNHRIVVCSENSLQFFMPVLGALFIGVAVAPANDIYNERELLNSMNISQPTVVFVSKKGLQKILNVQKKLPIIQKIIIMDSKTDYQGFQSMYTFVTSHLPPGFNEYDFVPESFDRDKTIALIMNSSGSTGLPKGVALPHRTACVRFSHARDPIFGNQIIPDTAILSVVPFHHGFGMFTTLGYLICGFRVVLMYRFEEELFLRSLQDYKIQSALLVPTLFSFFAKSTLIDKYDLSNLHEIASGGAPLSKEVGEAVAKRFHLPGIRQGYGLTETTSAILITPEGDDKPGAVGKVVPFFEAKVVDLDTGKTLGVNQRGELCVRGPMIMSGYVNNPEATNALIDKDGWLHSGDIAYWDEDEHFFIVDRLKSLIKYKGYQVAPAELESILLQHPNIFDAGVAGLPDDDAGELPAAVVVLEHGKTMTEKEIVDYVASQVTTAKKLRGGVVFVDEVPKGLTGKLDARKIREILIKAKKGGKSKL

Compound	Potency [1]	Potency [2]	Potency [3]	Potency [4]	ratio activity, negative = inhibition [5]	Potency [5]
CC(CC=O)CCCC(C)(C)O (configuration not stated)	inactive	inactive	inactive	inactive	3.36%	–
COC1=C(OC)C(=O)C(C/C=C(\C)CC/C=C(\C)CC/C=C(\C)CC/C=C(\C)CC/C=C(\C)CC/C=C(\C)CC/C=C(\C)CC/C=C(\C)CC/C=C(\C)CCC=C(C)C)=C(C)C1=O	inactive	inactive	inactive	0.642 µM (active)	0.236%	–
OC1OC[C@@H](O)[C@H](O)[C@@H]1O (some centres not stated)	inactive	inactive	inactive	inactive	0.472%	–
O=C(NCCNCC(O)COc1ccc(O)cc1)N1CCOCC1 (configuration not stated)	inactive	inactive	inactive	inactive	1.92%	–
CC(C)C1=CC2=CC[C@@H]3[C@](C)(CCC[C@@]3(C)C(=O)O)[C@H]2CC1	inactive	inactive	inactive	inactive	-5.72%	–
O=C1[O][Bi][O]c2ccccc21	inactive	inactive	inactive	inactive	0.885%	–
CCOC(=O)[C@@H](N)CS	inactive	inactive	inactive	0.0573 µM (active)	-2.51%	–
CCCCC/C=C\C/C=C\C/C=C\CCCCC(=O)O	inactive	inactive	inactive	inactive	-14.4%	–
O=C1c2ccccc2C(=O)C1c1ccc(F)cc1	inactive	inactive	inactive	inactive	2.55%	–
O=C(O)Cc1cc(I)c(Oc2ccc(O)c(I)c2)c(I)c1	inactive	inactive	inactive	inactive	4.37% [at 17.1 µM]	–
CC(=O)Nc1ccc(OC(=O)c2ccccc2O)cc1	inactive	25.6 µM (active)	inactive	inactive	1.52%	–
O=C(O)c1ccc(NC(=O)[C@H](Cc2ccc(O)cc2)NC(=O)c2ccccc2)cc1	inactive	inactive	inactive	inactive	6%	–
CN1CCC(OC(=O)C(Oc2ccc(Cl)cc2)Oc2ccc(Cl)cc2)CC1	1 µM (active)	inactive	inactive	inactive	2.81%	–
C/C(=C\C(=O)OCCCCCCCCC(=O)O)C[C@@H]1OC[C@H](C[C@@H]2O[C@H]2[C@@H](C)[C@H](C)O)[C@@H](O)[C@H]1O	inactive	inactive	inactive	inactive	0.0634%	–
O=C(O)c1cc(N=Nc2ccc(O)c(C(=O)O)c2)ccc1O	inactive	9.07 µM (active)	inactive	inactive	-0.669%	–
[O]=[Bi][O][Bi]=[O]	inactive	inactive	inactive	inactive	3.6%	–
COC(=O)CC[C@H](N)C(=O)O	inactive	inactive	inactive	inactive	-5.51%	–
CCN(CC)CCOc1ccc2nc(N(C)C)sc2c1	inactive	inactive	inactive	inactive	0.178%	–
O=C(O)/C=C/c1ccccc1	inactive	inactive	inactive	inactive	-0.672%	–

Compound	Potency [1]	Potency [2]	Potency [3]	Potency [4]	ratio activity, negative = inhibition [5]	Potency [5]
CC(=O)Nc1ccc(NC(=S)NC(=O)c2ccc(C(C)(C)C)cc2)cc1	8.91 µM (active)	inactive	inactive	inactive	–	7.94 µM (active)
NC(=O)[C@@H]1CCCN1C(=O)[C@H](Cc1cnc[nH]1)NC(=O)[C@@H]1CCC(=O)N1	inactive	inactive	inactive	inactive	6.16%	–
O=C(O)CCC(=O)c1ccc(-c2ccccc2)cc1	inactive	4.36 µM (active)	inactive	inactive	0.885% [at 17.1 µM]	–
O=[n+]1ccn([O-])c2ccccc21	inactive	inactive	inactive	inactive	6.86%	–
CC[C@H]1OC(=O)[C@H](C)[C@@H](O[C@H]2C[C@@](C)(OC)[C@@H](O)[C@H](C)O2)C(C)[C@@H](O[C@@H]2O[C@H](C)C[C@H](N(C)C)[C@@H]2O)[C@](C)(OC)C[C@@H](C)C(=O)[C@H](C)[C@@H](O)[C@]1(C)O (some centres not stated)	inactive	inactive	inactive	inactive	4.6%	–
CN1C(=O)C[C@@H](C(=O)N[C@@H](Cc2cnc[nH]2)C(=O)N2CCC[C@H]2C(N)=O)NC1=O	inactive	inactive	inactive	inactive	-0.824%	–
CCCCCCCCCCCC(=O)OCC(O)CO (configuration not stated)	inactive	inactive	inactive	inactive	1%	–
CNC(=O)c1c(I)c(C(=O)NCC(=O)Nc2c(I)c(C(=O)O)c(I)c(C(=O)NCCO)c2I)c(I)c(N(C)C(C)=O)c1I	inactive	inactive	inactive	inactive	5.89%	–
CC(CNC(=O)c1cccnc1)NC(=O)c1cccnc1 (configuration not stated)	inactive	inactive	inactive	inactive	0%	–
CCCOc1cc(N)ccc1C(=O)OCCN(CC)CC	inactive	inactive	inactive	inactive	1.14% [at 17.1 µM]	–
CCCCCCCCCCCCOCCCN	inactive	inactive	inactive	inactive	0.509%	–
COc1cc(S(C)=O)ccc1-c1nc2ncccc2[nH]1 (configuration not stated)	inactive	inactive	inactive	inactive	-7.74%	–
Cc1cc(-c2ccc(N=Nc3c(S(=O)(=O)O)cc4cc(S(=O)(=O)O)cc(N)c4c3O)c(C)c2)ccc1N=Nc1c(S(=O)(=O)O)cc2cc(S(=O)(=O)O)cc(N)c2c1O	inactive	9.07 µM (active)	12.8 µM (active)	12.8 µM (active)	8.59%	–
CN[C@@H]1[C@H](O[C@H]2[C@H](O[C@H]3[C@H](O)[C@@H](O)[C@H](N=C(N)N)[C@@H](O)[C@@H]3N=C(N)N)O[C@@H](C)[C@]2(O)C=O)O[C@@H](CO)[C@H](O)[C@H]1O	inactive	inactive	inactive	inactive	0%	–
NC(=S)NS(=O)(=O)c1ccc(N)cc1	inactive	inactive	inactive	inactive	-12.7% (active)	–
O=C1c2ccccc2CN2C(=O)c3ccccc3CN12	inactive	inactive	inactive	inactive	0.507%	–
COc1cc2c(cc1OC)[C@@H](Cc1cc(OC)c(OC)c(OC)c1)[N+](C)(CCCOC(=O)CC/C=C/CCC(=O)OCCC[N+]1(C)CCc3cc(OC)c(OC)cc3[C@H]1Cc1cc(OC)c(OC)c(OC)c1)CC2 (some centres not stated)	inactive	inactive	inactive	inactive	-5.32%	–
CC(C)[C@H](N)C(=O)OCC(CO)OCn1cnc2c(=O)[nH]c(N)nc21 (some centres not stated)	inactive	inactive	inactive	inactive	0.697%	–
O=C(O)Cc1nn(Cc2ccc(Br)cc2F)c(=O)c2ccccc12	inactive	inactive	inactive	inactive	3.04%	–

Compound	Potency [1]	Potency [2]	Potency [3]	Potency [4]	ratio activity, negative = inhibition [5]	Potency [5]
CCC(C(=O)NC(N)=O)c1ccccc1 (configuration not stated)	inactive	inactive	inactive	inactive	8.54%	–
O=C(O)COc1ccc(CCNS(=O)(=O)c2ccccc2)s1	inactive	inactive	inactive	inactive	-0.95%	–
CCCCC(CC)CCC(CC(C)C)OS(=O)(=O)O (configuration not stated)	inactive	inactive	inactive	inactive	0%	–
O[C@@H]([C@H](O)[C@H](O)CBr)[C@H](O)CBr	inactive	inactive	inactive	–	3.07%	–
CC(C)(COP(=O)(O)OP(=O)(O)OC[C@H]1O[C@@H](n2cnc3c(N)ncnc32)[C@H](O)[C@@H]1OP(=O)(O)O)C(O)C(=O)NCCC(=O)NCCS (some centres not stated)	inactive	inactive	inactive	inactive	1.27%	–
CC(C)[C@@H](N)C(=O)O	inactive	inactive	inactive	inactive	0.806%	–
O=P(O)(O)OC[C@H](O)CO	inactive	inactive	inactive	inactive	2.95%	–
Cc1ncc(COP(=O)(O)O)c(CN)c1O	inactive	inactive	inactive	inactive	-0.583%	–
OCCCNc1ccccc1	inactive	inactive	inactive	inactive	0.736%	–
O=C1CCC(c2ccccc2)(C2CCN(Cc3ccccc3)CC2)C(=O)N1 (configuration not stated)	14.1 µM (active)	inactive	inactive	inactive	1.84%	–
NC(=O)C1c2ccccc2CCc2ccccc21	inactive	inactive	inactive	inactive	-1.01%	–
CC(=O)c1ccc2c(c1)N(CCCN1CCN(CCO)CC1)c1ccccc1S2	7.08 µM (active)	inactive	28.7 µM (active)	16.1 µM (active)	-15.1%	–
CCCc1nc(C(C)(C)O)c(C(=O)OCc2oc(=O)oc2C)n1Cc1ccc(-c2ccccc2-c2nn[nH]n2)cc1	inactive	inactive	inactive	inactive	0.293%	–
COC(=O)C(CN)c1c[nH]c2ccc(OC)cc12 (configuration not stated)	inactive	inactive	inactive	–	0.76%	–
CCCCCCCCCCCCCCCCCCCCCC(=O)Nc1ccn([C@@H]2O[C@H](CO)[C@@H](O)[C@@H]2O)c(=O)n1	inactive	inactive	inactive	inactive	-0.57%	–
C=CC[N+]1([C@H]2C[C@H]3[C@@H]4CC[C@H]5C[C@H](O)[C@@H](N6CCOCC6)C[C@]5(C)[C@H]4CC[C@]3(C)[C@H]2OC(C)=O)CCCC1	inactive	inactive	inactive	–	-0.444%	–
CCc1ncnc2cc(OC)c(OC)cc12	inactive	inactive	inactive	inactive	-3.22%	–
COc1ccc2c(=O)c(C)c(-c3ccccc3)oc2c1CN(C)C	inactive	inactive	inactive	inactive	-18.3%	–
